Results published in PubChem BioAssay AID1259422 (The Scripps Research Institute Molecular Screening Center, 2018).
About 9,300 (1.5%) of roughly 640,000 compounds were called active. The entries come from a sample that favours actives as a whole. Unmarked numbers belong to inactive results. Rule as the data show it: active = inhibition above about 32%; inactive = the rest.

Test: TEAD-YAP interaction inhibition, primary screen, TEAD-YAP interaction inhibitor project, luminescence, HEK-TIYL cells (AID 1259422);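 also: 0% = median of test compound wells and 100% = reference inhibitor wells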
Conditions: TEAD-Gal4/YAP UAS-luciferase luminescence, at 9.12 µM, hits give high values

SMILES | inhibition
COc1ccc(C(=O)Nc2nc(C(C)(C)C)cs2)c(OC)c1 | -70.6%
Cc1ccc(CNC(=O)C(=O)N/N=C/c2ccccc2I)cc1 | -10.4%
CCOc1ccc(NC(=O)C2=C(C)NC(=O)NC2c2ccc(Cl)cc2)cc1 (stereo unspecified) | 11%
CNC(=O)c1ccccc1Nc1ccnc(Nc2ccc(N3CCOCC3)cc2)c1 | 8.21%
Cc1ccc(CCC(=O)Nc2ncc(Cc3cc(Cl)ccc3Cl)s2)o1 | 43.6% (active)
O=C(Nc1ccccc1F)c1oc2cccnc2c1NC(=O)C1CC1 | 2.6%
O=C(NC1CCCCC1)c1ccc(Cn2c(=S)[nH]c3cc4c(cc3c2=O)OCO4)cc1 | -6.89%
COc1ccc(-c2nc(N)c3[nH]cnc3n2)cc1 | -34%
Cc1cc2nn(-c3ccccc3)nc2cc1NC(=S)NC(=O)c1oc2ccccc2c1C | 7.4%
CCOC(=O)C1=C(C)NC(=S)NC1c1cc(OC)ccc1Br (stereo unspecified) | -4.97%
Cc1cnc(-c2c(C)noc2C)nc1Nc1ccc(N2CCOCC2)cc1 | -11.4%
NC(=O)N/N=C/c1cn(-c2ccccc2)nc1-c1cc2ccccc2oc1=O | 40.6% (active)
O=S1(=O)Nc2cccc3cccc1c23 | 9.46%
c1cc(-c2cncc(N3CCOCC3)c2)nc(Nc2ccc3c(c2)OCO3)n1 | 36.5% (active)
CCc1ccc(-c2nc3cc(NC(=O)c4ccc(Cl)cc4)ccc3o2)cc1 | 7.97%
COc1ccc(-c2nnc(SCC(=O)NC(=O)NCc3ccco3)o2)cc1OC | 12.3%
COc1ccc(-c2cn3c4ccccc4n(N)c3n2)cc1 | 90% (active)
CS(=O)(=O)c1ccc(C(=O)OCC(=O)c2ccc3c(c2)OCCO3)cc1[N+](=O)[O-] | 2.27%
COc1c(C(=O)Nc2ccc(NC(C)=O)cc2)ccc2ccccc12 | -28.1%
COc1ccc(C2C3=C(CC(C)(C)CC3=O)N(CCc3ccccc3)C3=C2C(=O)CC(C)(C)C3)cc1 | 4.3%
c1coc(-c2ccc3cnc(Nc4ccc(-n5cnc(N6CCOCC6)n5)cc4)nc3c2)n1 | -7.9%

SMILES | inhibition
CCN1C(=O)N/C(=C/c2ccccc2OCc2ccc(C(=O)O)cc2)C1=O | -1.26%
OCCNC1CCCc2c1[nH]c1ccc(-c3ccccc3)cc21 (stereo unspecified) | -12.6%
CC1(C)CC(=O)c2cc3c(N)c(C(=O)Nc4ccccc4Cl)sc3nc2C1 | -21.4%
O=C(c1ccc([N+](=O)[O-])cc1)N1CCN(c2cccc(Cl)c2)CC1 | -1.04%
CC(C)n1cnc2c(NCCCN3CCCC3=O)nc(-c3csc4ccccc34)nc21 | 3.47%
COC(=O)c1nnn(CC(=O)Nc2ccc3c(c2)OCCO3)c1C(=O)OC | 9.22%
COc1ccc(C(=O)Nc2nc(C)c(C)s2)c(OC)c1 | 94.8% (active)
O=C1CCC(=O)N1CC(=O)N(Cc1ccccn1)c1nc2ccccc2s1 | 18.1%
Fc1cnc(Nc2ccc(N3CCNCC3)cc2)cc1-n1cnc(Nc2ccccc2)n1 | 64.6% (active)
O=C(c1cc(N2CCOCC2)nc2ccccc12)N1CCN(c2cccc(Cl)c2)CC1 | -4.93%
S=c1[nH]c(-c2ccc(Cl)cc2)cn1-c1cccc(Cl)c1 | -6.64%
Oc1c(C(Nc2ccccn2)c2ccc(OC(F)F)cc2)ccc2cccnc12 (stereo unspecified) | 70.2% (active)
CCNc1nc(C)cc(Nc2ccc(N3CCOCC3)cc2)n1 | 1.76%
CCCCOc1ccccc1C1C(C(=O)OCCOCC)=C(C)NC2=C1C(=O)CC(C)(C)C2 (stereo unspecified) | -1.41%
COc1ccc(C(=O)/C=C/Nc2cccc(C(C)O)c2)cc1 (stereo unspecified) | -59.6%
Cc1ccc(S(=O)(=O)N(C(=O)NC(=O)Nc2ccccc2Cl)c2ccc(Cl)cc2)cc1 | -3.29%
CC(=O)Nc1ccc(Nc2ncnc3nc(-c4c(C)noc4C)[nH]c23)cc1 | -7.16%
CC(C)c1ccc(S(=O)(=O)N2CCN(C(=O)/C=C/c3ccccc3)CC2)cc1 | 5.06%
COc1ccc(OC)c(C2/C(=C(\O)c3ccc(Br)cc3)C(=O)C(=O)N2CCCn2ccnc2)c1 (stereo unspecified) | -4.36%
N#CC1=C(SCC(=O)Nc2nccs2)NC(=O)CC1c1cccs1 (stereo unspecified) | 5.49%
CN1CCN(c2ccc(-c3cc(NCCOc4ccccc4)nc(N)n3)cc2)CC1 | 23.1%

SMILES | inhibition
COCCNC(=O)c1oc2ccc3c(c2c1C)C(=O)CC1(CCCC1)O3 | -23.1%
CCN(CC)CCNC(=O)c1ccc(Nc2cc(Nc3ccccc3C(=O)NC)c(C(F)(F)F)cn2)nc1 | 96.8% (active)
COc1cc(C#N)cc(Cl)c1OC(C)=O | 3.38%
COc1ccc(CCNc2nc(SCC#N)nc3ccccc23)cc1OC | -11.4%
CCOc1cc2c(cc1OCC)C(c1cc(OC)ccc1F)NCC2 (stereo unspecified) | 4.41%
COc1ccc(-c2cn3c4ccccc4n(CCN4CCOCC4)c3n2)cc1 | -4.68%
CCC(C)NC(=O)Nc1cccc(Cl)c1C (stereo unspecified) | -4.8%
Clc1ccc(CN2CCC[C@H]2c2nc3ccc(-c4ccncc4)cc3[nH]2)cc1 | -0.35%
O=C(NCCc1ccccc1)c1cc(Sc2ccccc2Cl)nc2ccccc12 | -11.2%
CCOC(=O)C1CCN(c2nc(-c3cccnc3)nc3c2CN(S(C)(=O)=O)CC3)CC1 | 9.38%
O=[N+]([O-])c1ccc(-c2csnn2)cc1 | -3.36%
Nc1nonc1-c1nc2ccccc2n1CC(=O)Nc1cccc(F)c1 | 40.7% (active)
O=C1CCCC2=C1C(c1ccc(Cl)cc1)Nc1ccc(C(=O)c3ccccc3)cc1N2 (stereo unspecified) | 13.4%
CC(=O)c1ccc(OC(=O)c2ccccc2Cl)cc1 | 7.46%
CC(=O)Nc1ccc(Nc2nc(Nc3ccncn3)nc3c2ncn3-c2ccsc2)cc1 | 6.4%
CCCCC(=O)NC(c1ccc(OC)c(OC)c1)c1ccc2cccnc2c1O (stereo unspecified) | 89.2% (active)
Oc1c(C(c2cccnc2)N2CCOCC2)ccc2cccnc12 (stereo unspecified) | 29%
CCOc1cc(/C=C(\C#N)c2nc(-c3cccs3)c(NC(C)=O)s2)ccc1O | 41.9% (active)
Cn1nccc1C(=O)NC1CCCc2c1cnn2-c1ccc(F)cc1F (stereo unspecified) | 55.8% (active)
